Source: ChEMBL document CHEMBL1157539, “Thousands of chemical starting points for antimalarial lead identification” (Nature, 2010)

system: Plasmodium falciparum; experiment: GSK_TCMDC: Inhibition of Plasmodium falciparum Dd2 in whole red blood cells, using parasite LDH activity as an index of growth. Test compounds present at 2uM; assay type: functional

Compound | Inhibition
O=C(Nc1ccc(-c2cccc(-c3nc4cc(C(F)(F)F)ccc4[nH]3)c2)cc1)c1ccoc1 | 13%
N#Cc1ccc(C=Cc2nccc3c2[nH]c2ccccc23)cc1 | 28%
COc1cc2c(cc1S(=O)(=O)c1ccc(NC(=O)Nc3ccc(F)cc3)cc1)CCN(C)CC2.Cl | 55%
COc1ccc(CCNc2nc(SCc3ccccc3Cl)nc3ccccc23)cc1OC | 2%
CC(=O)N1CCC(C(=O)Nc2ccc(-c3cccc(-c4nc5cccc(C)c5[nH]4)c3)cc2)CC1 | 27%
COc1ccc(-c2nc3cc4ccccc4nc3[nH]2)c(OCC(O)CNC(C)C)c1.Cl (stereo not given) | 96%
CCOC(=O)N1CCN(CCCNc2c3ccc(Cl)cc3nc3ccc(OC)cc23)CC1 | 100%
OCCn1c(CNCCCNc2nc3ccccc3[nH]2)cc2c(Cl)cc(Cl)cc21 | 0%
CC1(C)C(N(O)C(=O)Nc2ccc(Cl)c(Cl)c2)N(c2ccc(Cl)c(Cl)c2)C(=O)N1CCc1ccccc1 (stereo not given) | 93%
COc1cc(Nc2ncnc3cc(OC)c(OC)cc23)cc([N+](=O)[O-])c1.Cl | 6%
CC(=O)/N=C1\N=C(NC(C)=O)NC(C)(C)N1OCCCOc1ccc(Cl)c(Cl)c1 | 94%
CC(C)CCNc1nc2ccccc2nc1Nc1cccc(C(F)(F)F)c1 | 99%
COc1cc(CNCCCCCCNCc2cc(OC)c(OC)c3ccccc23)c2ccccc2c1OC.CS(=O)(=O)O | 100%
CC(C)Oc1ccc(C=CC(=O)Nc2noc3ccccc23)cc1 | 95%
Cl.O=c1cc(NCCCNCc2ccc(Cl)c(Cl)c2)[nH]c2ccc(Oc3ccccc3)cc12 | 29%
Cc1cccc2nc(-c3ccc(-c4cccc(CN5CCC(C(N)=O)CC5)c4)s3)[nH]c12.O=C(O)C(F)(F)F | 16%
CNC(=O)C(NC(=O)c1ccccc1C(=O)OC)c1ccccc1 (stereo not given) | 2%
CN1CCN(c2cccc(Nc3nccc(NCC(O)c4ccccc4)n3)c2)CC1 (stereo not given) | 4%
Br.CC1(C)NC(N)=NC(=N)N1OCCCOc1cccc(Cl)c1 | 95%
Cc1noc(C)c1-c1cccc(CNCc2ccc(-c3cccc(-c4nc5cc(F)ccc5[nH]4)c3)cc2)c1.O=C(O)C(F)(F)F | 84%

Compound | Inhibition
O=C(/C=C/c1ccc(Cl)cc1)NCCCCCN1CCCN(C(=O)Nc2ccc(F)c(Cl)c2)CC1 | 6%
CCc1c(C)nc(-n2nc(C)cc2NC(=O)C2c3ccccc3Oc3ccccc32)[nH]c1=O | 80%
C=CCc1cc(SC)ccc1Oc1ccc(N)cc1.Cl | 2%
CCCCCCCN(Cc1ccc(OC(C)(C)C(=O)OCC)cc1)C(=O)Nc1ccccc1OC(F)(F)F | 68%
CC1(C)CCCC(=Cc2ccc(Br)cc2)C1(O)Cn1ccnc1 (stereo not given) | 69%
COc1ccc2nc(-c3ccc(C(=O)NCCCN4CCN(c5cc(Cl)ccc5OC)CC4)cc3OC)[nH]c2c1 | 24%
O=C(O)C(F)(F)F.OCC1CCN(Cc2ccc(-c3ccc(-c4nc5cc(F)ccc5[nH]4)s3)cc2)CC1 | 98%
CC(=O)Nc1cc(C(=O)Nc2cccc(-c3cccc(-c4nc5cc(C(F)(F)F)ccc5[nH]4)c3)c2)ccc1C | 43%
Cc1noc(C)c1-c1ccc(C(=C2CCCCCC2)c2ccc(O)cc2)cc1 | 96%
COc1cc(OC)cc(C(=O)Nc2cccc(-c3cn4ccc(C)cc4n3)c2)c1 | 45%
N=C(NCc1ccc(O)cc1)Nc1nc(-c2ccc(OCCCn3ccnc3)cc2)cs1 | 89%
COc1ccc(CNC2Cc3ccccc3C2)cc1-c1ccc(S(=O)(=O)NCCc2ccccn2)s1.O=C(O)C(F)(F)F | 22%
Cc1cccc2nc(-c3cccc(-c4cccc(NC(=O)Nc5ccc(Cl)c(Cl)c5)c4)c3)[nH]c12 | 96%
Cc1cc(C)n(Cc2ccc(C(=O)NCC3CCCCC3)cc2)n1 | 1%
Cc1ccc(CN2CCN(c3cc4c(cc3Cl)CCN4C(=O)Cc3ccc(NC(=O)c4ccc(C(F)(F)F)cc4)cc3)CC2)cc1 | 0%
N.Nc1nc2c(ncn2COC2COP(=O)(O)OC2)c(=O)[nH]1 (stereo not given) | 54%
Cn1nccc1C(=O)NCCNCc1ccc(-c2cccc(-c3nc4cc(F)ccc4[nH]3)c2)cc1.O=C(O)C(F)(F)F | 98%
O=C(Nc1ccc(-c2cccc(-c3nc4cc(C(F)(F)F)ccc4[nH]3)c2)cc1)c1cccnc1 | 24%
COC(=O)c1cccc(NC(=O)NC2CCN(c3ccnc(Nc4ccc(F)cc4)n3)C2)c1 (stereo not given) | 83%
COc1ccc2[nH]ccc(=NN=Cc3ccc(N(C)C)cc3)c2c1 | 95%
